Experimental findings from PubChem BioAssay are described below.

Several values for one entry are separate records, joined by “and”; a condition that tells them apart may be missing. Identical values can stand only once. Records with an inconclusive call do not appear. Activity calls are given as the source filed them. Unless noted, no rule for the calls is given here.

Assay [1] in a line: signal quenchers or enhancers, Cy5 substrate/SSB – biochemical, NIH Clinical Collection, E. coli SSB, artefact control for HCV NS3 helicase inhibitor project (AID 743268). The following applies: Cy5-oligo bound E. coli SSB, fluorescence interference.
The test system of assay [2] is Hepatitis C virus NS3 helicase. The experiment in a line: blockers of NS3h binding to DNA – biochemical, fluorescence polarization, NIH Clinical Collection, primary screen (AID 743270). The following applies: NS3 helicase binding to Cy5-dT15 DNA, stronger effect = higher value, concentration not given here. A general note: Polarisation of emitted light reports the rotation of a fluorescent probe.

Assay [3] concerns the target Single-stranded DNA-binding protein (Escherichia coli (strain K12)) (UniProt P0AGE0). The experiment in a line: SSB-ssDNA binding inhibitors – biochemical, fluorescence polarization, NIH Clinical Collection, counter-screen for HCV NS3 helicase inhibitor project (AID 743271; in the data active = inhibition above about 28%). The following applies: E. coli SSB-DNA binding, stronger effect = higher value, concentration not given here.

Assay [4] in a line: compounds distorting NS3 helicase fluorescence signal – biochemical, NIH Clinical Collection, artefact control for HCV NS3 helicase inhibitor project (AID 743272).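 Also: HCV NS3 helicase with a Cy5 labelled single stranded DNA probe.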 The following applies: fluorescence interference counterscreen, HCV NS3 helicase assay; stronger effect = lower value.
The test system of assay [5] is Neuropilin-2 / VEGF-C interaction (human). In words: small molecules blocking Neuropilin-2/VEGF-C interaction – biochemical, microplate binding format, z-score (AID 743281). To be noted: microplate NRP2/VEGF-C binding assay; stronger effect = lower value.
Assay [6] is described as follows: viability loss in pontine glioma line – cell-based, SU-DIPG-XVII, MIPE5.0, CellTiter-Glo, qHTS, dose response (AID 1347060; cut-off not given, nearly all actives have AC50 up to about 26 µM;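 as to AC50: cells exposed to compound for 48 hours before viability readout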). The following applies: CellTiter-Glo ATP luminescence. On the technique in general: In ATP-based viability assays light output follows the ATP content of the culture.
A short description of assay [7]: viability loss in pontine glioma line – cell-based, SU-DIPG-XIII, MIPE4.0, CellTiter-Glo, qHTS, dose response (AID 1347061; cut-off not given, nearly all actives have AC50 up to about 37 µM;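 also: cells exposed to compound for 48 hours before readout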). To be noted: CellTiter-Glo ATP luminescence.
A short description of assay [8]: viability loss in pontine glioma line – cell-based, JHH-DIPG-1, MIPE4.0, CellTiter-Glo, qHTS, dose response (AID 1347062; cut-off not given, nearly all actives have AC50 up to about 27 µM;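 as to AC50: cells exposed to compound for two days before readout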). To be noted: JHH-DIPG-1 viability, CellTiter-Glo ATP luminescence.
Assay [9] in a line: viability loss in pontine glioma line – cell-based, SU-DIPG-IV, MIPE4.0, CellTiter-Glo, qHTS, dose response (AID 1347063; cut-off not given, nearly all actives have AC50 up to about 30 µM;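 also: compound exposure lasted 48 hours before the viability readout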). To be noted: CellTiter-Glo ATP luminescence.
The nature of assay [10]: growth inhibition of DIPG cells – cell-based, MIPE4.0 library, CellTiter-Glo luminescence, qHTS (AID 1347066; cut-off not given, nearly all actives have AC50 up to about 30 µM;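 also: cells exposed to compound for 48 hours before readout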). The following applies: SU-DIPG-VI viability, CellTiter-Glo ATP luminescence.
A short description of assay [11]: JHH-DIPG-1 glioma cell viability, MIPE5.0 library, CellTiter-Glo luminescence, qHTS (AID 1347067; cut-off not given, nearly all actives have AC50 up to about 26 µM;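 also: cells exposed to compound for 48 hours before readout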). The following applies: JHH-DIPG-1 glioma viability, CellTiter-Glo ATP luminescence.
Assay [12] can be described thus: growth inhibition of DIPG cells – cell-based, MIPE5.0 library, qHTS (AID 1347068; cut-off not given, nearly all actives have IC50 up to about 30 µM;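 as to IC50: cells exposed to compound for 48 hours before viability readout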). The following applies: SU-DIPG-XXV viability. Background: In qHTS, concentration-response curves come from the screen itself.
In the next assay the test system is F380Y/beta1. In words: BK channel mutant inhibitors and activators – cell-based, U2OS BacMam, thallium flux, beta subunits, selectivity assay, profiling panel (AID 1259406;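 active = thallium flux through the channel raised or lowered by more than 3 SD from vehicle-only wells, actives on both sides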;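 also: initial slope of Thallos dye fluorescence rise after thallium is added; log ratio against the mean of 0.3% DMSO vehicle wells on the same plate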). The following applies: U2OS BacMam BK variants, at 30 µM.
For a further assay, the system named is F380Y/beta4. The assay is described as above. The following applies: U2OS BacMam BK variants, at 30 µM.
A further assay deals with R275C/beta4. Described as above. The following applies: U2OS BacMam BK variants, at 30 µM.
Assay [13] has as its system Aerobactin synthetase IucA (Klebsiella pneumoniae). In words: inhibition of K. pneumoniae IucA enzyme – biochemical, Tocris library, absorbance (AID 1345561).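 Also: 100% = enzyme without compound and 0% = no enzyme.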 To be noted: purified IucA enzyme assay, absorbance (OD) read-out; stronger effect = lower value;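 tested at 8 µM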.
Assay [14] in a line: growth inhibition, single agent or in combination, cell-based, chromothripsis tumors, cisplatin or BGB combos (AID 1671449; in the data active = inhibition above about 80%;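 also: cells exposed for 96 hours; 0% = vehicle DMSO and 100% = killing by high DMSO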). The following applies: LFS_MB_P medulloblastoma cells.
A short description of assay [15]: growth inhibition, single agent and combos, cell-based, chromothripsis tumors, cisplatin or BGB combos (AID 1671450; in the data active = inhibition above about 80%;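 also: cells exposed to compound for four days; 0% = vehicle DMSO and 100% = cell killing by high DMSO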). The following applies: HDN33 neuroblastoma cells, stronger effect = higher value.
Assay [16] in a line: growth inhibition, single agents and combos, ICB984, cell-based, cisplatin or BGB combos, synergistic combos for chromothripsis tumors (AID 1671451).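 Also: cells exposed for 96 hours before readout; 0% = vehicle DMSO and 100% = killing by high DMSO.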 The following applies: ICB984 medulloblastoma cells, drug combinations, stronger effect = higher value.
Assay [17] is described as follows: growth inhibition, single agents and combos, HTB85, cell-based, BGB or cisplatin IC20 combos, synergistic combos for chromothripsis tumors (AID 1671453; in the data active = inhibition above about 80%;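 also: cells exposed for 96 hours before readout; 0% = vehicle DMSO and 100% = high DMSO killing control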). To be noted: HTB85 osteosarcoma cells, drug combinations, stronger effect = higher value.

In the case of `CC(NC(C)(C)C)C(=O)c1cccc(Cl)c1` (stereo not drawn), the fluorescence ratio in [1] was 1.04 (inactive) and 1.06 (inactive); in [4] it was 1 (inactive). Moreover, the inhibition in assay [2] is -3.56% (inactive) and 3.56% (inactive); in [3], -3.18% (inactive) and 3.75% (inactive). Moreover, the z-score in assay [5] is -0.243 (inactive) and -0.0135 (inactive). For the same compound, the compound was classed as inactive in assay [6], in assay [7], in assay [8], in assay [9], in [10] and in [11]. Also, in assay [12], the result was inactive. In addition, the log fold change Tl+ flux in the assay on F380Y/beta1 is -0.0211 (inactive) and 0.0228 (inactive); in the assay with F380Y/beta4 it was -0.0339 (inactive) and 0.00749 (inactive); with R275C/beta4, -0.00901 (inactive) and 0.0176 (inactive).

For the compound `O=c1[nH]oc2c1CCNC2`, the remaining activity in assay [13] is 79% (inactive).

As for `O=c1[nH]c2ccccc2n1C1CCN(CCCC(c2ccc(F)cc2)c2ccc(F)cc2)CC1`, in assay [13], the remaining activity was 106% (inactive).

Take `CN(C)[C@@H]1C(=O)C(C(N)=O)=C(O)[C@@]2(O)C(=O)C3=C(O)c4c(O)cccc4[C@@](C)(O)[C@H]3[C@H](O)[C@@H]12`: the figures for the fluorescence ratio in assay [1] and in assay [4] were 1.03 (inactive) and 0.85 (inactive), respectively. The values for the inhibition in assay [2] and in assay [3] were -4.09% (inactive) and 4.86% (inactive), respectively. Besides, the result in [6], in assay [7], in assay [8], in assay [9], in [10] and in [11] was inactive. In addition, the call in [12] was inactive. Also, the log fold change Tl+ flux in the assay with F380Y/beta1 is 0.0522 (inactive); in the assay with F380Y/beta4, -0.0391 (inactive); in the assay with R275C/beta4 it was 0.0299 (inactive).

Consider `C=C(C)[C@H]1Cc2c(ccc3c2O[C@@H]2COc4cc(OC)c(OC)cc4[C@@H]2C3=O)O1`, for which the values for the AC50 in [6] and in [11] were 1.32 µM (active) and 1.48 µM (active), respectively. Moreover, in assay [7], the result was inactive.

Consider `NCC(O)c1ccc(O)cc1` (stereo not drawn), for which the remaining activity in [13] was 96.2% (inactive).

For `C[C@@H]1C[C@@H]([C@H](O)CC2CC(=O)NC(=O)C2)C(=O)[C@@H](C)C1`, the concentration at half-maximal activity (AC50) is 0.934 µM (active) in assay [6], 0.743 µM (active) in [8] and 0.469 µM (active) in assay [9]. In assay [10], the outcome was inactive. Moreover, the IC50 in assay [12] was 0.934 µM (active).

In the case of `COc1ccc(C(CN(C)C)C2(O)CCCCC2)cc1` (stereo not drawn), the fluorescence ratio in assay [1] is 1.07 (inactive); in assay [4], 0.93 (inactive). Moreover, the inhibition was -2.77% (inactive) in assay [2] and 1.44% (inactive) in assay [3]. The z-score in [5] was 0.57 (inactive). Moreover, the result in [7], in assay [8], in assay [9] and in assay [10] was inactive. Besides, the log fold change Tl+ flux is -0.0404 (inactive) in the assay with F380Y/beta1, 0.00869 (inactive) in the assay with F380Y/beta4 and 0.0192 (inactive) with R275C/beta4.

Regarding `CN1C(=O)CCS(=O)(=O)C1c1ccc(Cl)cc1` (stereo not drawn), in assay [13], the remaining activity is 97.1% (inactive). Also, the call in assay [6], in assay [7], in assay [8], in assay [9], in [10] and in assay [11] was inactive. Further, the compound was called inactive in assay [12].

As to `COC(=O)C1=CCCN(C)C1`, the compound was called inactive in assay [9] and in assay [10].

On to `O=P1(N(CCCl)CCCl)NCCCO1` (stereo not drawn), for which the fluorescence ratio in assay [1] was 1.07 (inactive); in assay [4], 0.99 (inactive). Besides, the inhibition in [2] is -4.09% (inactive); in assay [3], 1.05% (inactive); in [14] (at 0.5 µM, stronger effect = higher value), -6.53% (inactive) and -7.84% (inactive); in assay [14] (measured here: combination with BGB IC20, at 0.005 µM), 2.32% and -13.2%; in [14] (measured here: combination with BGB IC40, at 0.005 µM), -6.39% and -22.4%; in assay [14] (measured here: combination with BGB IC40, at 0.05 µM) it was -5.95% and 13%. Moreover, the inhibition is -9.48% and -17.9% in assay [14] (measured here: combination with cisplatin, at 0.5 µM, stronger effect = higher value); -25.8% and -37.1% in assay [14] (measured here: combination with cisplatin, at 5 µM, stronger effect = higher value); -38.1% and 11.3% in assay [15] (BGB combo, at 5 µM); -28.6% (inactive) and -1.03% (inactive) in assay [15] (at 0.5 µM); -13.9% and -0.927% in assay [15] (cisplatin combo, at 5 µM); -28.4% and 3.51% in assay [15] (measured here: with BGB IC20 combination, at 0.5 µM). Besides, the inhibition in assay [15] (measured here: with cisplatin IC20 combination, at 0.5 µM) is -36.3% and 6%; in assay [15] (single agent, at 5 µM) it was -28.1% and -8.82%; in assay [16] (BGB IC20 combo, at 0.005 µM) it was -3.81% and -12.8%; in [16] (BGB IC40 combo, at 0.005 µM) it was -4.33% and -15%; in assay [16] (BGB IC40 combo, at 0.05 µM), -3.91% and -28.7%; in assay [16] (at 0.5 µM), -31.6% (inactive) and -25.4% (inactive). Also, the inhibition in assay [16] (cisplatin combo, at 0.05 µM) was -7.65% and -28.7%; in assay [16] (cisplatin combo, at 0.5 µM) it was -40.7% and -25.4%; in assay [16] (cisplatin combo, at 5 µM), -21.7% and -28.6%; in assay [16] (measured here: 5 uM single agent, at 5 µM), 6.31% and -15%; in [17] (at 0.5 µM), -15.6% (inactive) and -16.2% (inactive); in [17] (measured here: with BGB IC20, at 0.5 µM) it was -17.1% and -31%. The inhibition was -9.3% and -18.7% in assay [17] (measured here: with BGB IC20, at 5 µM); -29.3% and -21% in assay [17] (measured here: with cisplatin IC20, at 0.5 µM); -39.9% and -19.6% in assay [17] (measured here: with cisplatin IC20, at 5 µM); 0.113% and -3.32% in assay [17] (single agent, at 5 µM). Also, the compound was called inactive in [6], in [7], in [8], in [9], in assay [10] and in [11]. The result in [12] was inactive. Moreover, the log fold change Tl+ flux with F380Y/beta1 was -0.00569 (inactive); in the assay on F380Y/beta4 it was -0.0197 (inactive); with R275C/beta4, 0.0832 (inactive).

With `O=c1[nH]c2ccccc2n1CCCN1CCC(n2c(=O)[nH]c3cc(Cl)ccc32)CC1`, the remaining activity in [13] is 103% (inactive). For the same compound, the compound was classed as inactive in assay [6], in assay [7], in assay [8], in [10] and in [12].

The inhibition is the relative decrease from the control value, in per cent. What is called remaining activity is the signal under treatment as a percentage of the control signal. As usually defined, the AC50 is the concentration giving half of the maximal activity seen. What is called IC50 is the midpoint of a concentration-inhibition curve.
